Reference: PubChem BioAssay (EPA / NIEHS)
Results filed as inconclusive are left out. Activity calls are given as the source filed them. The calls were made as follows, unless noted: active = hit-call score of the fitted dose curve at least 0.9, where 1 is the maximum; inconclusive = response in the unintended direction; inactive = score below 0.9.

Tests used:
[1] = target: Cellular tumor antigen p53 (Homo sapiens) (UniProt P04637); assay: TOX21_p53_BLA_p2_ratio: Tox21 HCT-116 p53 Agonism Beta-lactamase Assay, Ratio, Phase 2 (AID 2283592)
Outline: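 HCT116 cells carrying a p53-responsive beta-lactamase reporter were plated, incubated 5 h at 37C, then dosed with compounds in DMSO (217-fold dilution) for 16 h. CCF4-AM substrate was added for 2 h at room temperature; the 460/530 nm emission ratio gave gain-of-signal activity relative to DMSO.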

[2] = target: Cellular tumor antigen p53 (Homo sapiens) (UniProt P04637); assay: TOX21_p53_BLA_p3_ratio: Tox21 HCT-116 p53 Agonism Beta-lactamase Assay, Ratio, Phase 3 (AID 2283596)
Outline: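 HCT116 p53-bla cells (4000/well) given compound in DMSO (217-fold dilution) after 5 h, incubated 16 h at 37C. CCF4-AM substrate 2 h at room temperature; 460/530 nm emission ratio, gain fitted against DMSO.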

[3] = TOX21_p53_BLA_p4_viability: Viability Assessment in the Tox21 HCT-116 p53 Agonism Beta-lactamase Assay, Phase 4 (AID 2283597);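 also: hits lower the luminescence signal meaning cytotoxicity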
Outline: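 HCT116 p53-bla cells (4000/well) rested 5 h at 37C, then received compounds in DMSO (217-fold dilution) for 16 h at 37C, 5% CO2. CellTiter-Glo was added after the CCF4-AM read, and luminescence was read after 30 min at room temperature.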

[4] = target: Cellular tumor antigen p53 (Homo sapiens) (UniProt P04637); assay: TOX21_p53_BLA_p5_ratio: Tox21 HCT-116 p53 Agonism Beta-lactamase Assay, Ratio, Phase 5 (AID 2283599)
Outline: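 HCT-116 p53-bla cells (4000/well) plated 5 h, dosed with compound (217-fold DMSO dilution) for 16 h at 37 C; CCF4-AM substrate 2 h at room temperature. Activity is the 460/530 nm emission ratio (405 nm excitation), fitted in gain-of-signal direction versus DMSO.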

[5] = target: Cellular tumor antigen p53 (Homo sapiens) (UniProt P04637); assay: TOX21_p53_BLA_p4_ratio: Tox21 HCT-116 p53 Agonism Beta-lactamase Assay, Ratio, Phase 4 (AID 2283601)
Outline: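 HCT-116 p53 beta-lactamase reporter cells (4000/well) preincubated 5 h, then compound (217-fold dilution of DMSO stock) for 16 h at 37C. CCF4-AM substrate added 2 h at room temperature; 460/530 nm emission ratio fitted upward versus DMSO.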

[6] = TOX21_p53_BLA_p5_viability: Viability Assessment in the Tox21 HCT-116 p53 Agonism Beta-lactamase Assay, Phase 5 (AID 2283600)
Outline: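 Cells were plated at 4000/well, rested 5 h at 37C, then given compounds in DMSO (217-fold dilution) for 16 h at 37C, 5% CO2. Following the CCF4-AM beta-lactamase read, CellTiter-Glo was added and luminescence was read after 30 min at room temperature.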

[7] = target: Thyroid hormone receptor alpha (Rattus norvegicus) + Thyroid hormone receptor beta (Rattus norvegicus) (UniProt P18113+P63059); assay: TOX21_TR_LUC_GH3_Antagonist_Followup: Tox21 GH3 Thyroid Hormone Receptor Antagonism Luciferase Follow-Up Assay (AID 2283942)
Outline: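 Antagonist mode: GH3 cells seeded 1,500/well, compounds at 15 concentrations (92 uM to 5nM final) plus T3 at 1.0 nM final, 24 h at 37C. Luciferase read with ONE-Glo after 30 min at room temperature.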

[8] = target: THRA (gene 7067) (UniProt P10827); assay: TOX21_TRA_COA_Antagonist_Followup_ratio: Tox21 Thyroid Hormone Receptor alpha Antagonism through Coactivator Recruitment Follow-Up Assay, Ratio (AID 2283953)
Outline: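 This follow-up to the GH3 luciferase screen checks specificity in a cell-free format. It measures SRC-2 coactivator peptide binding to TRα LBD by TR-FRET and scores loss of ratio signal relative to DMSO.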

[9] = TOX21_TRB_BLA_Antagonist_Followup_viability: Viability Assessment in the Tox21 Thyroid Hormone Receptor beta Antagonism Beta-lactamase (BLA) Follow-Up Assay (AID 2283961)
Outline: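 HEK293T cells stably expressing GAL4-DBD/human TRβ-LBD with UAS-bla reporter, 3,000 cells/well in phenol red-free DMEM, 2% charcoal-stripped FBS. Compounds at 11 concentrations in triplicate, 18 h at 37C/5% CO2; viability by CellTiter-Glo luminescence after 30 min at room temperature.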

[10] = target: THRB (gene 7068) (UniProt P10828); assay: TOX21_TRB_COA_Antagonist_Followup_ratio: Tox21 Thyroid Hormone Receptor beta Antagonism through Coactivator Recruitment Follow-Up Assay, Ratio (AID 2283967)
Outline: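 Cell-free TR-FRET: GST-TRb LBD (5.0 nM) with fluorescein-SRC-2 peptide (200 nM) and Tb anti-GST antibody (2 nM), 0.10% BSA. 520:495 nm emission ratio normalized to DMSO (0%) and T3 (100%).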

[11] = target: Retinoic acid receptor RXR-alpha (Homo sapiens) (UniProt P19793); assay: TOX21_TR_RXR_BLA_Antagonist_Followup_ratio: Tox21 Thyroid Hormone Receptor beta Retinoid X Receptor alpha (RXRa) Antagonism Beta-lactamase (BLA) Follow-Up Assay, Ratio (AID 2283972)
Outline: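 RXRa-UAS-bla HEK293T cells in phenol red-free DMEM with 2% charcoal-stripped FBS; compounds at 11 concentrations in triplicate, 16 h at 37C. LiveBLAzer FRET-B/CCF4-AM substrate 2 h at room temperature; read as 460:530 nm ratio versus DMSO.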

[12] = TOX21_TR_RXR_BLA_Antagonist_Followup_viability: Viability Assessment in the Tox21 Thyroid Hormone Receptor beta Retinoid X Receptor alpha (RXRa) Antagonism Beta-lactamase (BLA) Follow-Up Assay (AID 2283979)
Outline: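 RXRa-bla HEK293T cells (2,500/well, phenol red-free DMEM, 2% charcoal-stripped FBS) were attached 5 h, then exposed to compounds at 11 concentrations in triplicate for 16 h at 37C. Viability measured by CellTiter-Glo ATP luminescence, bidirectional fitting versus DMSO.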

[13] = ACEA_ER_AUC_viability: ACEA Biosciences xCELLigence Real-Time Cell Analysis on Estrogen Receptor Agonism for Viability (AID 2283782);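 also: continuous compound exposure with impedance area under curve over 80 h; hit means loss of impedance signal meaning reduced cell growth or viability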
Outline: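 T47D cells preconditioned in phenol red-free RPMI with charcoal-stripped FBS, then dosed with 8-point 1:4 series from 100 uM (up to 0.5% DMSO). Impedance monitored up to ~80 h; area-under-curve loss versus DMSO taken as viability.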

[14] = CCTE_Harrill_HTTr_Viability_MCF7: CCTE's 6-hour Cell Viability Assessment for the High-Throughput Transcriptomics (HTTr) Platform, in MCF-7 cells cultured in DMEM + 10% fetal bovine serum, Harrill Lab (AID 2284010; active = hit-call score of the fitted dose curve at least 0.9, where 1 is the maximum; inactive = score below 0.9)
Outline: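 Membrane integrity was scored by high-content imaging of propidium iodide dye exclusion after a 6 h exposure across an eight-point dilution series. Data were fitted bidirectionally relative to DMSO as negative control and baseline.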

[15] = CCTE_Harrill_HTTr_Apoptosis_MCF7: CCTE's 6-hour Apoptosis Assessment for the High-Throughput Transcriptomics (HTTr) Platform, in MCF-7 cells cultured in DMEM + 10% fetal bovine serum, Harrill Lab (AID 2284011; active = hit-call score of the fitted dose curve at least 0.9, where 1 is the maximum; inactive = score below 0.9)
Outline: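 MCF-7 cells in DMEM + 10% fetal bovine serum were exposed to chemicals for 6 hours over an eight-point dilution series. Caspase-3/7 activation was imaged by high content imaging with CellEvent Caspase 3/7 Green; bidirectional fitting used DMSO as baseline.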

Measured: AC50

Cellular tumor antigen p53 (Homo sapiens), sequence (P04637 whole entry, looked up): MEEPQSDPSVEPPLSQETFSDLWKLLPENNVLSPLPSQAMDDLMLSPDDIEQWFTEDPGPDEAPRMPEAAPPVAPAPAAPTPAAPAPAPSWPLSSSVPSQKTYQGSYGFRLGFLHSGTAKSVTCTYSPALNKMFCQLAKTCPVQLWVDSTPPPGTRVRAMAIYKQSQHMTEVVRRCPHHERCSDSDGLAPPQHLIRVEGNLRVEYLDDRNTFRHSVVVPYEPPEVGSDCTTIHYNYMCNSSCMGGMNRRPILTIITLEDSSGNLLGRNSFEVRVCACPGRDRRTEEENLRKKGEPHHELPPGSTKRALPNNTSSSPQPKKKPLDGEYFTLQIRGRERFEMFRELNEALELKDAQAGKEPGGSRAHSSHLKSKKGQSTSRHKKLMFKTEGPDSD
THRA (gene 7067), sequence (P10827 whole entry, looked up, the tested form may be a part): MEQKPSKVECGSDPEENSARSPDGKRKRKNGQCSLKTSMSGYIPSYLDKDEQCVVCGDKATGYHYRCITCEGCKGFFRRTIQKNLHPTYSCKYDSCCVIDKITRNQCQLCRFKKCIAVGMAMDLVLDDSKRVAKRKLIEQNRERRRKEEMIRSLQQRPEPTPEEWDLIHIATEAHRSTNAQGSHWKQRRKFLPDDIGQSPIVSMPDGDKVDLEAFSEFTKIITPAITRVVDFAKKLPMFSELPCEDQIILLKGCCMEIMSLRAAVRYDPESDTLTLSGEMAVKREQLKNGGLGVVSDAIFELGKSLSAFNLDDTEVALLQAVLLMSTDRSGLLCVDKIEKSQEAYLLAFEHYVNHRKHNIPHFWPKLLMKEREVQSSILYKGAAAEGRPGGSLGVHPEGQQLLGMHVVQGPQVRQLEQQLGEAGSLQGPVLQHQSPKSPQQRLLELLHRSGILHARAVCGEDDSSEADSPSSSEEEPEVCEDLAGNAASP
Retinoic acid receptor RXR-alpha (Homo sapiens), sequence (P19793 whole entry, looked up): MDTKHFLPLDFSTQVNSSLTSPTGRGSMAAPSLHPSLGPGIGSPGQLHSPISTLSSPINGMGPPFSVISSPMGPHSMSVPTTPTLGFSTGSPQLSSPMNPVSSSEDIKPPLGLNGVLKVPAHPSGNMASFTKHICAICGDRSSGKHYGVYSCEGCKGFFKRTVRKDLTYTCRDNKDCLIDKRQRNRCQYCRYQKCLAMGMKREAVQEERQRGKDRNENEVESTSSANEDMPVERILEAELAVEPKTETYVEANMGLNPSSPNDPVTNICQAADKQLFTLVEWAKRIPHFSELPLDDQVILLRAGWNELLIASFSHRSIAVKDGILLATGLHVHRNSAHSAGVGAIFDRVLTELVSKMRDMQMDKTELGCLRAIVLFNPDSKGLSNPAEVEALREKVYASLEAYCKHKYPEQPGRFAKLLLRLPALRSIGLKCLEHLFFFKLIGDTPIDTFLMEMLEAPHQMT
THRB (gene 7068), sequence (P10828 whole entry, looked up, the tested form may be a part): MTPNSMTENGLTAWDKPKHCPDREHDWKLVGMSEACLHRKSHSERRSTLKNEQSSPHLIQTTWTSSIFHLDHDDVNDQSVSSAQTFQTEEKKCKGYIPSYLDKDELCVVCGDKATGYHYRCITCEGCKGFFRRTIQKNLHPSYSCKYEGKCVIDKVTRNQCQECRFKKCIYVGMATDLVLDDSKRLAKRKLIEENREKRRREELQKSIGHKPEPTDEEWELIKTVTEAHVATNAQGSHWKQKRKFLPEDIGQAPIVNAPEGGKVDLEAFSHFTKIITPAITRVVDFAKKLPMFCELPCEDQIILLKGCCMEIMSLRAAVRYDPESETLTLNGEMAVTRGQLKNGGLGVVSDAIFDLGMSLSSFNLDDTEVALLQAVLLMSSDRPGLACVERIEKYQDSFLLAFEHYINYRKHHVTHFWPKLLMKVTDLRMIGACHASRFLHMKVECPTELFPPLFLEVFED

CNC(=O)NC
inactive: [1] | [2] | [3] | [4]

CC(C)COC(=O)OCN1C(=O)CN(CCN2CC(=O)N(COC(=O)OCC(C)C)C(=O)C2)CC1=O
inactive: [3]
active: [1] 4.1 µM | [2] 4.07 µM | [4] 7.4 µM | [5] 3.05 µM

O=C1NC(=O)c2cc([N+](=O)[O-])ccc21
inactive: [1] | [2] | [3] | [4] | [5]

O=C(CCN1CCC(c2ccccc2)C1)c1ccc2c(c1)OCCO2 (stereo unspecified)
active: [4] 41.1 µM
inactive: [1] | [2] | [3] | [5]

CCN(CC)C(=O)[C@]1(c2ccccc2)C[C@@H]1CN
inactive: [1] | [2] | [3] | [4] | [5]

COC(=O)CS
inactive: [1] | [2] | [3] | [4] | [5]

CN(C)c1ccc(SC#N)cc1
inactive: [1] | [2] | [3] | [4] | [5]

O=C(Nc1cccc(C2=NCCN2)c1)Nc1cccc(C2=NCCN2)c1
inactive: [1] | [2] | [3] | [4] | [5]

COC(=O)c1cccc(Cl)c1
inactive: [1] | [2] | [3] | [6]

CC(=O)c1ccc2ccc3ccccc3c2c1
active: [1] 85.8 µM | [4] 80.9 µM | [5] 78.9 µM
inactive: [2] | [3]

CCNC(=O)C1CC(C)CCC1C(C)C (stereo unspecified)
inactive: [1] | [2] | [3] | [4] | [5]

O=C(c1ccc2c(c1)C(=O)OC2=O)c1ccc2c(c1)C(=O)OC2=O
inactive: [1] | [2] | [3] | [4] | [5]

COc1ccc2c(c1OC)C(=O)O[C@@H]2[C@H]1c2c(cc3c(c2OC)OCO3)CCN1C
inactive: [1] | [2] | [3] | [4] | [5]

NC1=NCC2c3ccccc3Cc3ccccc3N12 (stereo unspecified)
inactive: [1] | [2] | [3] | [4] | [5]

O=C(O)[C@H]1CN(C/C=C/P(=O)(O)O)CCN1
inactive: [1] | [2] | [3] | [6]

CC(C)(O)c1ccccc1
inactive: [1] | [2] | [3] | [4] | [5]

OCc1c2ccccc2cc2ccccc12
inactive: [1] | [2] | [3] | [4] | [5]

Cc1cc(C)cc([N+](=O)[O-])c1
inactive: [1] | [2] | [3] | [6] | [5]

CC1(C)CO[C@@H](CC(=O)O)CN1
inactive: [1] | [2] | [3] | [4] | [5]

FC(F)(F)c1cccc(Cl)c1
inactive: [1] | [2] | [3] | [4] | [5]

CCCCCCCCCCCCCCCCI
inactive: [1] | [2] | [3] | [4] | [5]

OCCOc1ccc(OCCO)cc1
inactive: [1] | [2] | [3] | [6] | [5]

Cc1ccccc1N=O
inactive: [1] | [2] | [3] | [4] | [5]

C=C(C)C(=O)OC
inactive: [1] | [2] | [3] | [4] | [5]

CCCCCCCC/C=C\CCCCCCCC(N)=O
inactive: [1] | [2] | [3] | [4] | [5]

CC=C(Cl)Cl
inactive: [1] | [2] | [3] | [4] | [5]

NS(=O)(=O)c1ccc(Cl)c(S(N)(=O)=O)c1
inactive: [1] | [2] | [3] | [4] | [5]

COc1cc(C(=O)NC2CCCNC2)cc(OC)c1OC (stereo unspecified)
inactive: [1] | [2] | [3] | [4] | [5] | [7] | [8] | [9] | [10] | [11] | [12]

O=C(O)CCCCCCC(=O)O
inactive: [1] | [2] | [3] | [4] | [5]

CC(=O)O[C@H]1CC[C@@]2(C)C(=CC[C@@H]3[C@@H]2CC[C@]2(C)C(c4cccnc4)=CC[C@@H]32)C1
inactive: [1] | [2] | [3] | [4] | [5]

Nc1c2c(nc3ccccc13)CCCC2O (stereo unspecified)
inactive: [1] | [2] | [3] | [4] | [5]

CC1(C)OC(=O)NC1=O
inactive: [1] | [2] | [3] | [4] | [5]

O=C(O)CCc1ccccc1
inactive: [1] | [2] | [3] | [4] | [6] | [5] | [13] | [14] | [15]

CC(=O)OCC[N+](C)(C)C
inactive: [1] | [2] | [3] | [6] | [5]

CNC[C@@H]1CC[C@@H](N)[C@@H](O[C@H]2[C@H](O)[C@@H](O[C@H]3OC[C@](C)(O)[C@H](NC)[C@H]3O)[C@H](N)C[C@@H]2N)O1
inactive: [1] | [2] | [3] | [6]

O=C1CCCc2c1cc1ccc3cccc4ccc2c1c34
active: [2] 62.5 µM
inactive: [1] | [3] | [4] | [5]

CC(=O)Nc1cccc(N)c1
inactive: [2] | [3] | [4]
active: [1] 84.4 µM | [5] 79.2 µM

Cc1ccc(N(CC2=NCCN2)c2cccc(O)c2)cc1
active: [1] 31 µM | [5] 30.4 µM
inactive: [2] | [3] | [4]

CO[C@H]1[C@@H](O)[C@H](N)[C@@H](O[C@H]2O[C@H]([C@H](C)N)CC[C@H]2N)[C@H](O)[C@@H]1N(C)C(=O)CN
inactive: [1] | [2] | [3] | [6] | [5]

COc1ccc(Nc2ccc(OC)cc2)cc1
active: [1] 71.5 µM | [5] 73.2 µM
inactive: [2] | [3] | [4]
